# ELG1 repair inh: inhibitors of ELG1-dependent DNA repair in HEK293T cells. HEK293T ELG1-luciferase reporter, luminescence, 16 h; DNA damage induced by 5-fluorouridine. Potency, µM (titrated, usually from 46.1 µM), for the others: at the highest dose activity change, negative = inhibition, actives largely listed as inhibitors. hit rate 2.3% among 330,000; further: potency means the concentration at half of the fitted maximal effect; nearly all actives have a fitted effect of over 55% in size
#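 Cells (2,000 per well) received 5-fluorouridine plus test compound or DMSO and were incubated 16 hr at 37 °C, 5% CO2. Luciferase activity was read by luminescence 30 min after ONE-Glo addition; signal suppression marked inhibition of damage-induced ELG1 function.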
# HT1080NT lethal: kills 2HG-producing HT-1080-NT fibrosarcoma cells. hit rate 1.6% among 360,000. AID 686970. HT-1080-NT fibrosarcoma viability, CellTiter-Glo ATP luminescence, 48 h. Potency, µM (titrated, usually from 46.1 µM), for inactives: at the top dose activity, negative = less viability, most hits filed as cytotoxic;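 further: NT is the 2HG producing partner of a matched IDH1 knockdown line; potency means the concentration at half of the fitted maximal effect; 0% = DMSO-treated cells and -100% = media-only wells without cells; nearly all actives have a fitted effect of over 55% in size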
#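 750 cells/well, RPMI + 5% FBS; 2 h settle, compound pin-transfer, 48 h at 37 degrees C. CellTiter-Glo 10 min RT, luminescence. Normalized to DMSO and media-only wells.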
# HT1080 IDH1KD tx: HT-1080 IDH1 knockdown cell toxicity (counter line); HT-1080 IDH1 knockdown viability, ATP luminescence, 48 h; Potency, µM (highest dose often 46.1 µM), without a hit: top-dose activity, negative = toxicity, hits mostly cytotoxic; hit rate 2% among 360,000; AID 686971;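 further: potency means the concentration at half of the fitted maximal effect; 0% = DMSO wells and -100% = cell-free medium wells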
#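 IDH1KD HT-1080 cells, 750/well, RPMI + 5% FBS; compound pinned after 2 h settling; 48 h, 37 °C; CellTiter-Glo luminescence; % activity normalised to DMSO and no-cell wells; curves fitted, classed by r2 and efficacy.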
# DT40 TDP1 CPT: DT40-hTDP1 cell growth loss with CPT | Potency, µM (doses to about 46.2 µM), for inactives: top-dose activity change, negative = growth inhibition, actives largely listed as inhibitors | hit rate 12% among 420,000 | AID 686979 | chicken DT40 Tdp1-/-;hTDP1 cells + 20 nM CPT, ATP luminescence, 48 h; further: potency means the concentration at half of the fitted maximal effect; nearly all actives have a fitted effect of over 55% in size
#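 Cell growth measured by CellTiter-Glo luminescence after a minimum 48 h, 37 C compound exposure with 20 nM CPT in Tdp1-knockout DT40 cells stably expressing hTDP1, seeded 400/well; qHTS titration format.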
# IL-1B inflam inh: blocks inflammasome-driven IL-1 beta release; THP-1 LPS/ATP IL-1B secretion, AlphaLISA, 16 h; active compounds read low; hit rate 4.7% among 360,000; activity change, % at 57.5 µM; in the data active means activity change below about -50%; inconclusive means mostly about -30% to -49%
#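 Secreted IL-1B measured by AlphaLISA bead assay after 16 h compound exposure of THP-1 cells; compounds (final up to 57.5 uM) added 1 h before LPS (250 ng/mL) and ATP (1.25 mM) stimulation; lower signal means less secretion.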
# DT40 TDP1 no CPT: qHTS for Inhibitors of human tyrosyl-DNA phosphodiesterase 1 (TDP1): qHTS in cells in absence of CPT; DT40 Tdp1-/- hTDP1 cells, no CPT, ATP luminescence, 48 h; Potency, µM (doses to about 46.2 µM), without a hit: at the highest dose activity change, negative = growth inhibition, usual class: inhibitors; hit rate 15% among 420,000; further: potency means the concentration at half of the fitted maximal effect; nearly all actives have a fitted effect of over 55% in size
#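 DT40 Tdp1-/-;hTDP1 cells, no CPT (DMSO vehicle only), 400 cells/well; compounds pin-transferred; ≥48 hr, 37 °C; CellTiter-Glo 30 min RT dark, luminescence read.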
# Numbers without * were called inactive; ? = inconclusive; · = not tested or not shown; [ ] = another dose, or the depositor's remark. Sampled rows, rich in hits. Any-hit rate of the full collection: about 19%. Unless noted, the call rests on the fitted dose curve; in most records, active means well fitted curve in the direction sought with a large enough effect; inconclusive means small, poorly fitted or top-dose-only effect, or another doubt; inactive means no such curve, though single readings can be large; an effect the other way counts as inactive or inconclusive. Unless noted, on the % scale 0 is the no-effect control and ±100 the full control effect.
SMILES,ELG1 repair inh,HT1080NT lethal,HT1080 IDH1KD tx,DT40 TDP1 CPT,IL-1B inflam inh,DT40 TDP1 no CPT
Cc1cc(NC(=O)COC(=O)c2ccccc2OCCOc2ccccc2)ccc1Br,·,5%,1%,-9%,·,?
Cc1cc(-n2c(C)cc(C(=O)COc3cc(F)ccc3[N+](=O)[O-])c2C)no1,-14%,-3%,-15%,?,20,15µM*
Cc1ccc2oc3c(c(=O)c2c1)C(c1ccccc1F)N(CCCN(C)C)C3=O (centres undefined),·,·,·,-11%,·,-2%
CC1CCCN(Cc2c(O)ccc3c2O/C(=C\c2ccco2)C3=O)C1 (centres undefined),5%,-5%,-1%,15µM*,-2,26µM*
Cc1cc(/C=N/n2cnnc2)c(C)n1-c1ccc(Cl)cc1,6%,-7%,-4%,-4%,-8,-12%
Cc1sc(NC(=O)C2=COCCO2)nc1-c1ccc(F)cc1,?,2%,-13%,16µM*,5,21µM*
O=C(CSc1nc2ccccc2o1)Nc1nc2ccccc2s1,?,-8%,-13%,-7%,11,-13%
CN(c1ccc(C(=O)Nc2ccc(F)cc2F)cc1)S(=O)(=O)c1ccccc1,15µM*,0%,-21%,-28%,-27,?
COc1ccccc1N(C(=O)c1snc(C(N)=O)c1N)C(C(=O)NCc1ccccc1)c1ccc(O)cc1 (centres undefined),-1%,-18%,-17%,-7%,-72*,-29%
Cc1ccc(-c2nc(CSc3nc4ccccc4c(=O)n3C)cs2)cc1,?,9%,-1%,18µM*,0,26µM*
O=C(c1cc(-c2ccccc2)nc2ccccc12)N1CCN(c2ccccc2O)CC1,13µM*,-12%,?,16µM*,-7,18µM*
CC(=O)Nc1c(Cl)c2c(c(Cl)c1Br)-c1ccc(Cl)cc1C2,·,10%,-8%,?,-2,?
CCCc1cc(=O)[nH]c(SCC(=O)N2N=C(c3ccc(Cl)cc3)CC2c2ccco2)n1 (centres undefined),15%,2%,-5%,?,?,?
Fc1ccc2nc(C3CCCCN3Cc3nc(CC4CC4)no3)[nH]c2c1 (centres undefined),1%,-15%,-2%,-5%,-65*,?
CC(C)C(=O)Nc1ccc2nc(SCCOc3ccccc3)sc2c1,·,·,·,-25%,·,-28%
COc1ccc(CN2CC(=O)N(c3ccc(C)c(C)c3)C2=S)cc1OC,16µM*,-7%,-14%,-3%,30,?
COc1ccc(-c2cc(C(=O)NCC3CCCO3)on2)cc1OC (centres undefined),?,1%,16%,-4%,4,18%
COc1ccc(N2C(=O)CS(=O)(=O)C23C(=O)N(Cc2ccc(F)cc2)c2ccc(C)cc23)cc1 (centres undefined),·,·,·,?,·,15µM*
CCC1CCCCN1CCCNC(=O)c1cn(CC)c2ccc(S(=O)(=O)N(C)C3CCCCC3)cc2c1=O (centres undefined),-5%,-1%,-15%,?,?,21µM*
Cc1ccc(S(=O)(=O)N2CCC(=O)N([C@H](COCc3ccc(Cl)c(Cl)c3)Cc3ccccc3)CC2)cc1,·,10%,3%,?,32,?
Cc1cc(C)c2c(c1)-c1c(ssc1=S)C(C)(C)N2C(=O)CN1C(=O)c2ccccc2C1=O,?,-2%,-2%,21µM*,-3,?
O=C(c1ccc(OCCN2CCCCC2)cc1)c1c(-c2ccc(O)cc2)sc2cc(O)ccc12,21%,21µM*,21µM*,?,11,17µM*
N#C/C(=C/c1ccc(OC(=O)c2ccc(Br)s2)cc1)c1nc2ccccc2[nH]1,·,22%,14%,?,-20,23µM*
O=C(Nc1ccc(Cl)cc1)C1C2C=CC3(O2)C1C(=O)N(CCCN1CCCCC1)C3C(=O)NC1CCCCC1 (centres undefined),-4%,0%,6%,-19%,8,1%
O=c1c2c3c(sc2n2cnnc2n1Cc1ccccc1)CN(Cc1ccccc1)CC3,?,-8%,-4%,16µM*,-17,15µM*
SMILES,ELG1 repair inh,HT1080NT lethal,HT1080 IDH1KD tx,DT40 TDP1 CPT,IL-1B inflam inh,DT40 TDP1 no CPT
CCc1ccc(S(=O)(=O)Nc2ccncc2)cc1,-5%,18%,-2%,-5%,0,0%
O=C1NC2(CCC3(CC2)OCCO3)NN1c1ccccc1,-27%,6.5µM*,7.3µM*,7%,-1,-5%
c1ccc(-c2ncnc3ccccc23)cc1,·,10%,19%,-21%,0,-21%
COc1ccc(Oc2ncc3nc(-c4ccc(F)cc4)c(=O)n(Cc4cccs4)c3n2)cc1,·,·,·,12%,·,-4%
O=C(CN(c1cccc(C(F)(F)F)c1)S(=O)(=O)c1ccc(Cl)c([N+](=O)[O-])c1)NCc1ccc(F)cc1,?,?,?,16µM*,-99*,16µM*
CCC(=O)N1c2ccccc2[C@@H](N(C(C)=O)c2ccccc2)C[C@H]1C,?,0%,-4%,-24%,-13,-24%
COc1ccc(NC(=O)CN(c2ccccc2OC)S(C)(=O)=O)c(OC)c1,·,·,·,-1%,·,-13%
Cc1nnc2n(Cc3ccccc3)c(=O)c3c4c(sc3n12)CN(Cc1ccccc1)CC4,1%,·,·,·,·,·
CC1=CC(C)(C)N(C(=O)c2ccccc2)c2ccc(C)cc21,-4%,-1%,-5%,15µM*,38,23µM*
CCN(Cc1ccccc1)C(=O)c1cccc(OC2CCN(C(=O)C3CC3)CC2)c1,?,-5%,-3%,?,?,?
COc1ccc(NC(=O)CN(C)C(=O)c2ccc(N3CCCCCC3)c([N+](=O)[O-])c2)cc1,-7%,7%,1%,?,-4,?
O=C(Nc1cccc(O)c1)c1cc(-c2ccco2)on1,?,0%,-2%,?,-28,15µM*
CN1CCN(c2cc(-c3ccc(N(C)C)cc3)ncn2)CC1,·,·,·,8%,·,-22%
COc1ccc(-c2[nH]c(-c3ccccc3)nc2SCC(=O)Nc2nccs2)cc1,?,-7%,-7%,18µM*,-14,23µM*
COCCCNC(=O)/C(C#N)=C/c1cccc(NC(=O)c2ccccc2Cl)c1,1%,?,15µM*,2.6µM*,-103*,2.6µM*

# Bioassay records (PubChem)
